PTHR1 ag = PTHR1 (human) receptor agonism; hit rate 0.075% among 410,000; HEK293 GP2 PTHR1 cells, GloSensor cAMP luminescence, 1 h; Potency, µM (doses to about 115 µM), for inactives: top-dose activation, usual class: activators; note: potency is the fitted concentration of half-maximal effect; nearly all actives have a fitted effect of over 55% in size
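HEK-293-derived GP2 cells expressing PTHR1 and a GloSensor cAMP reporter, 3,000/well, plated overnight, given luciferin plus IBMX (each 0.5 mM as added) for 1 h at 37 °C, then compound for 1 h at 37 °C. Luminescence was read after 15 min at room temperature.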
GLP1R inv ag = GLP-1 receptor (human) inverse agonism; P43220; HEK293 GLP-1R CRE-luciferase, luminescence, 24 h; GLP-1R form is constitutively active; Potency, µM (titrated, usually from 38.3 µM), for inactives: top-dose activity change, negative = inhibition, actives largely listed as inhibitors; hit rate 1.6% among 410,000; AID 624417; note: potency is the fitted concentration of half-maximal effect; % is set by controls: 0 for no effect and ±100 for the full control effect; nearly all actives have a fitted effect of over 55% in size
Target sequence (P43220 whole entry, looked up): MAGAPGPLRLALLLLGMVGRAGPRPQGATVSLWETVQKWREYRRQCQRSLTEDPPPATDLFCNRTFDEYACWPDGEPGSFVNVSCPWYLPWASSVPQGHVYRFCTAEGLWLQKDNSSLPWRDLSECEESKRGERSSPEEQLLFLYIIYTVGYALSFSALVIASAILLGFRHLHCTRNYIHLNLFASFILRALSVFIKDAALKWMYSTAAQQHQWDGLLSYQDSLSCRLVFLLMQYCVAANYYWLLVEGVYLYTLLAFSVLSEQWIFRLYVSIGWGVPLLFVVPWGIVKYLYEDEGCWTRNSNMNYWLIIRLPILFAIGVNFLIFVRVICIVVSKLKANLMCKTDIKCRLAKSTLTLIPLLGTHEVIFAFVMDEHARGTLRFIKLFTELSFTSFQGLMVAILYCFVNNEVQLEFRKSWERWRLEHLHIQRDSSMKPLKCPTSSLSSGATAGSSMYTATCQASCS
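HEK293 cells stably co-expressing a cAMP-responsive luciferase reporter and constitutively active GLP-1R were seeded, incubated 12 h, then exposed to compounds for 24 h at 37 C. Luminescence was read 12 min after detection reagent; inverse agonists lower signal.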
GLP1R cytotox = cytotoxicity in counter-screen for GLP-1R inverse agonists. HEK293 cAMP-luciferase reporter cells, luminescence, 24 h. Potency, µM (top dose mostly 38.3 µM), for the others: at the top dose activity change, negative = inhibition, actives largely listed as inhibitors. hit rate 0.13% among 410,000. AID 624418;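 note: loss of luciferase light is scored as toxicity; potency is the fitted concentration of half-maximal effect; % is set by controls: 0 for no effect and ±100 for the full control effect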
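Seeding density was 200 cells/uL; after overnight-length (12 h) culture, 23 nL compounds went on for 24 h at 37 °C. Readout used a luciferase detection reagent, luminescence taken after 12 min at room temperature.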
GLP-1R agonist = GLP-1 receptor (human) agonism. HEK293 GLP-1R CRE-luciferase, luminescence, 4-6 h; cells express a hypersensitive GLP-1R form. AID 624172. P43220. Potency, µM (doses to about 45.6 µM), for inactives: at the top dose activation, actives largely listed as activators. hit rate 0.007% among 380,000; note: potency is the fitted concentration of half-maximal effect; % of control where 0% means no effect
TSHR antagonist = blocks TSH signaling through the human TSH receptor; P16473; TSHR-expressing cells, TSH-stimulated cAMP HTRF, 2 h; stronger effect = lower value; activity change, negative = inhibition, % at 11.5 µM; hit rate 0.2% among 330,000;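 active = activity change below a set negative limit, meaning inhibition stronger than a set level, cut at about -70% in these data; inconclusive = activity change between two set negative limits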; note: % is set by controls: 0 for no effect and ±100 for the full control effect
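Read-out is FRET at 665 nm (cryptate excitation 337 nm) from a cryptate-tagged anti-cAMP antibody, competed by cell cAMP against cAMP-d2. Compounds are tested on freshly harvested TSHR cells challenged with 4nM TSH (EC80) for 2 hours at 37 deg C.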
Active calls of the source: *; [ ] = remark or other dose. A selection: hits, their analogues and other compounds. The true share with any hit is near 1.8%. Unless noted, calls come from the whole dose curve; as a rule, active = well fitted curve in the direction sought with a large enough effect; inconclusive = small, poorly fitted or top-dose-only effect, or another doubt; inactive = no such curve, though single readings can be large; an effect the other way counts as inactive or inconclusive.

How did Cc1[nH]ccc2cc3nc4ccccc4c3cc12 do in these assays?
PTHR1 ag: inactive; GLP1R inv ag: 10µM*; GLP1R cytotox: -1%; GLP-1R agonist: -2%

Results for CCOC(=O)c1ccc(NS(=O)(=O)c2ccc3c(c2)CCN3C(=O)CC)cc1 ?
PTHR1 ag: -8%; GLP1R inv ag: -1%; GLP1R cytotox: -3%; GLP-1R agonist: 1%

How did COc1ccc(CN2CCC(CO)(Cc3ccccc3C(F)(F)F)CC2)c(F)c1 do in these assays?
PTHR1 ag: -79%; GLP1R inv ag: 8.9µM*; GLP1R cytotox: inconclusive; GLP-1R agonist: -2%; TSHR antagonist: 6

Results for Cc1oc2ccc(O)c(CN(C)Cc3ccccc3)c2c1C(=O)Nc1cccc(C(F)(F)F)c1 ?
PTHR1 ag: -83%; GLP1R inv ag: inconclusive; GLP1R cytotox: inconclusive

How did CCOc1ccc(NC(=O)NCCCCc2ccccc2)cc1 do in these assays?
PTHR1 ag: -24%; GLP1R inv ag: -29%; GLP1R cytotox: 6%; GLP-1R agonist: 0%; TSHR antagonist: 5

How did O=c1[nH]c(=O)c2nc(-c3ccc(Cl)cc3)cnc2[nH]1 do in these assays?
PTHR1 ag: 14µM*; GLP1R inv ag: 8%; GLP1R cytotox: inactive; GLP-1R agonist: 6%; TSHR antagonist: -3

What do the screens show for `CC(C)CCn1c(=O)c2sccc2n2c(CCCC(=O)Nc3ccc(F)c(Cl)c3)nnc12`?
PTHR1 ag: -18%; GLP1R inv ag: 1%; GLP1R cytotox: 5%

Results for Cn1cc(C(=O)[C@@H]2CCc3[nH]cnc3C2)c2ccccc21 ?
GLP-1R agonist: 11%

How did COc1cc(C)c(Cl)c(C)c1S(=O)(=O)NC1CC(C)(C)NC(C)(C)C1 do in these assays?
PTHR1 ag: -21%; GLP1R inv ag: 5.6µM*; GLP1R cytotox: 2%; GLP-1R agonist: -2%; TSHR antagonist: 1

Results for Fc1ccc2[nH]c3c(N4CCN(c5ccccc5)CC4)ncnc3c2c1 ?
PTHR1 ag: -13%[57.5 µM]; GLP1R inv ag: inconclusive; GLP1R cytotox: inconclusive; GLP-1R agonist: -17%; TSHR antagonist: -89*

Results for OCc1cn(Cc2ccc(O)c3ncccc23)cn1 ?
TSHR antagonist: 13

What do the screens show for `CCCCC(=O)NC(c1ccco1)c1c(O)ccc2ccccc12` (centres undefined)?
PTHR1 ag: -4%[57.5 µM]; GLP1R inv ag: 8.9µM*; GLP1R cytotox: -7%; GLP-1R agonist: -5%; TSHR antagonist: 2

What do the screens show for `C/C(=N\Nc1ccc(F)cc1F)c1ccc(Br)s1`?
PTHR1 ag: -7%; GLP1R inv ag: 13µM*; GLP1R cytotox: 2%; GLP-1R agonist: 15%; TSHR antagonist: 16

How did CCOc1ccccc1NS(=O)(=O)c1c(-c2ccc(C)cc2)csc1C(=O)OC do in these assays?
PTHR1 ag: inactive; GLP1R inv ag: 11µM*; GLP1R cytotox: 1%

Results for O=C(c1ccc(Cl)c(S(=O)(=O)N2CCc3ccccc32)c1)N1CCN(c2ccccc2O)CC1 ?
PTHR1 ag: -35%; GLP1R inv ag: inconclusive; GLP1R cytotox: -9%; GLP-1R agonist: -14%; TSHR antagonist: -12

What do the screens show for `CCc1cccc(C)c1NC(=O)Cn1nc(C)c2nn(-c3ccc(Cl)cc3)c(C)c2c1=O`?
PTHR1 ag: -58%; GLP1R inv ag: 4%; GLP1R cytotox: -5%

What do the screens show for `O=C(O)CSc1nc2sc3c(c2c(=O)n1-c1ccccc1)CCC3`?
PTHR1 ag: -7%; GLP1R inv ag: -16%; GLP1R cytotox: 8%; GLP-1R agonist: 3%; TSHR antagonist: -2

How did CC(C)CCn1c(-c2nonc2N)nc2ccccc21 do in these assays?
PTHR1 ag: -10%[57.5 µM]; GLP1R inv ag: 2.2µM*; GLP1R cytotox: -15%; GLP-1R agonist: 1%; TSHR antagonist: 10

What do the screens show for `Cc1ccc(Nc2c(-c3ccccc3O)nc3ncccn23)cc1`?
PTHR1 ag: -5%; GLP1R inv ag: 10µM*; GLP1R cytotox: -15%; GLP-1R agonist: -2%; TSHR antagonist: -1

Results for CCN(CCCNc1ncnc2nc[nH]c12)c1cccc(C)c1 ?
PTHR1 ag: -34%; GLP1R inv ag: -25%; GLP1R cytotox: 12%; GLP-1R agonist: 2%; TSHR antagonist: -20

What do the screens show for `COc1ccc(C)cc1NC(=O)CCS(=O)(=O)c1cc2c3c(c1)CCN3C(=O)CC2`?
PTHR1 ag: inactive; GLP1R inv ag: -3%; GLP1R cytotox: 1%

How did COc1cc(-c2cc(OC)c3c(C)oc(C)c3c(=O)c2)ccc1OC(=O)c1cccc(Cl)c1 do in these assays?
PTHR1 ag: -72%; GLP1R inv ag: -17%; GLP1R cytotox: 5%

Results for COc1ccc(OC)c(NC(=S)NCCC(c2ccccc2)c2ccccc2)c1 ?
PTHR1 ag: -34%; GLP1R inv ag: 8.9µM*; GLP1R cytotox: -20%; GLP-1R agonist: 2%

How did Cc1cc(NC(=O)CSc2nnc(COc3ccccc3)n2Cc2ccco2)no1 do in these assays?
PTHR1 ag: inactive; GLP1R inv ag: 1%; GLP1R cytotox: 5%; GLP-1R agonist: -8%; TSHR antagonist: 12

How did Cc1ccccc1NC(=O)c1cc2ccccn2n1 do in these assays?
PTHR1 ag: -91%; GLP1R inv ag: -29%; GLP1R cytotox: -3%; GLP-1R agonist: -1%; TSHR antagonist: -84*

How did COc1cc(OC)c(NC(=O)N2CCc3cc(OC)c(OC)cc3C2CC(=O)O)cc1Cl (centres undefined) do in these assays?
PTHR1 ag: inactive; GLP1R inv ag: -14%; GLP1R cytotox: -3%

How did CCC1CCCCN1CCCNC(=O)c1ccc2c(c1)sc1nc(-c3ccc(F)cc3)cn12 (centres undefined) do in these assays?
PTHR1 ag: inactive; GLP1R inv ag: 10%; GLP1R cytotox: 1%

How did Oc1c(CN2CCCCC2)cc(Br)c2cccnc12 do in these assays?
PTHR1 ag: -37%; GLP1R inv ag: 2.5µM*; GLP1R cytotox: inconclusive; GLP-1R agonist: -2%; TSHR antagonist: 12

How did CC(c1cccs1)N(C)Cc1nc(CCc2ccccc2)no1 (centres undefined) do in these assays?
PTHR1 ag: -22%; GLP1R inv ag: 10µM*; GLP1R cytotox: 17%; GLP-1R agonist: -2%; TSHR antagonist: -11
